# According to ChEMBL document CHEMBL3433997, “St. Jude Leishmania screening dataset” (2016):
# Target: Glucose transporter (Leishmania mexicana) (UniProt O61059)
# Experiment: ST_JUDE_LEISH: Cytotoxicity at 2uM final concentration against transgenic Leishmania Mexicana promastigotes LmGT2 that are glucose transport deficient and complemented with the L. Mexicana glucose transporter 2. Activity is measured by DNA content using SYBR green in vitro
# Type: functional
row,SMILES,inhibition
1,COc1ccc(CN2CCCC(OC(c3ccc(F)cc3)c3ccc(F)cc3)C2)c(O)c1 (stereo not given),9.65%
2,CCNc1cc(C(=O)N[C@@H](Cc2ccc(F)c(F)c2)[C@H](O)CNCc2cccc(OC)c2)cc(N2CCCCS2(=O)=O)c1,-0.12%
3,O=C(Nc1cccc(-c2ccc(CN3CCNCC3)cc2)c1)c1cccc(Cl)c1,-2.68%
4,CC(C)CNC(=O)c1ccnc(-c2ccc(CNCCCc3ccccc3)cc2)c1,2.74%
5,COc1ccc(CNCc2ccc(F)cc2)cc1-c1ccc(S(=O)(=O)NCCN2CCCC2)cc1,5.24%
6,Cc1cccc2nc(C3CCN(CC4CCN(C(=O)/C=C/c5ccc(Cl)c(Cl)c5)CC4)CC3)[nH]c12,10.6%
7,COc1ccc(-c2ccc(NC(=O)c3ccccc3)cc2)cc1CN1CCCN(C)CC1,-1.41%
8,O=C(Nc1ccc2nc3n(c(=O)c2c1)CCCCC3)C(=O)N1CCN(c2ccc(F)cc2)CC1,7.95%
9,Cc1cc(C(=O)Nc2nc(-c3ccccn3)nc3ccsc23)no1,68.5%
10,O=[N+]([O-])c1cccc(C=NNc2nc(=Nc3ccccc3)[nH]c(=Nc3ccccc3)[nH]2)c1,-0.18%
11,Cc1cc(NCCC(=O)NCc2cccc(F)c2)nc(Nc2ccccc2)n1,-6.28%
12,NS(=O)(=O)c1cccc(Br)c1,2.22%
13,COc1cccc(CC(=O)N2CCC(n3c(C)nc4ccc(C)cc43)CC2)c1,1.1%
14,Clc1ccc2c(NCCNc3ccnc4cc(Cl)ccc34)ccnc2c1,-0.13%
15,c1ccc2[nH]c(-c3ccc(-c4ccc(CN5CCN(c6ccncc6)CC5)cc4)s3)nc2c1,1.74%
16,Cn1nc(C(F)(F)F)c(-c2ccc(Br)cc2)c1NC(=O)Nc1ccc(F)cc1F,1.25%
17,Cc1cc(N[C@@H](Cc2ccccc2)C(=O)NCCc2ccccc2)nc(NCCc2ccccc2)n1,4.38%
18,O=S(=O)(NCCN1CCCC1)c1ccc(-c2ccc(CNCc3ccc(F)cc3)cc2)s1,0.98%
19,NC(=O)c1cccc(C(=O)Nc2cccc(-c3ccc(-c4nc5cc(C(F)(F)F)ccc5[nH]4)cc3)c2)c1,2.53%
20,Oc1ccc(CCNc2nc(NCCCOc3cccc(-c4ccccc4)c3)nc(N3CCNCC3)n2)cc1,2.5%

row,SMILES,inhibition
1,CNc1ccc(CNCc2ccc(-c3ccc(-c4nc5cc(F)ccc5[nH]4)cc3)cc2)cc1,-0.33%
2,O=C(Nc1ccc(Cl)cc1)Nc1cccc(-c2cccc(-c3nc4cc(C(F)(F)F)ccc4[nH]3)c2)c1,-2.27%
3,CC(=O)Nc1ccc(C#Cc2ccc(-c3c(C)[nH]c(C)c(Cl)c3=O)cc2)cc1,1.24%
4,CC1(C)N=C(N)N=C(N)N1c1ccc(Cl)c(Cl)c1,3.04%
5,Cc1cc(CNCCCCCCNCc2ccc(-c3ccccc3)cc2)ccc1O,4.84%
6,Cc1cccc2nc(-c3ccc(-c4cccc(CN5CCN(CC6CCCN(C)C6)CC5)c4)s3)[nH]c12 (stereo not given),0.69%
7,CCCN(CC1CC1)c1ncc(-c2ccccc2CNCc2ccccc2O)cn1,4.56%
8,COc1ccc(CCc2ccc(-c3c(C)[nH]c(C)c(Cl)c3=O)cc2)cc1,1.05%
9,COC(=O)c1cc2cccc(NC[C@@H](C)NC[C@H](O)c3cccc(Cl)c3)c2[nH]1,1.28%
10,CN(C)CCCNc1nccc(N(C)c2ccc(NC(=O)Nc3cc(C(F)(F)F)ccc3F)cc2)n1,-0.59%
11,Cn1cnc(-c2ccc3c(c2)CCN(CCC2CCC(NC(=O)/C=C/c4ccc(F)cc4)CC2)CC3)c1 (stereo not given),60.9%
12,OCC1CCN(Cc2ccc(-c3ccc(-c4nc5ccccc5[nH]4)cc3)cc2)CC1,5.45%
13,O=S(=O)(NCCN1CCCC1)c1ccc(-c2ccc(CNCc3ccc(F)cc3)cc2)cc1,4.15%
14,Cc1c(-c2cccc(CNCCc3ccc(Cl)cc3)c2)cnc(N)c1C,-1.41%
15,Cc1ccc(CN2CCCN(Cc3cccc(C(=O)Nc4ccc(C(C)(C)C)cc4)c3)CC2)s1,0.76%
16,CC(C)(C)c1ccc(/C=C/C(=O)NCCCCCN2CCC(c3c[nH]c4ccccc34)CC2)cc1,-1.25%
17,CCOC(=O)c1ccc(NC(=O)Nc2cccc(-c3ccc(-c4nc5ccccc5[nH]4)cc3)c2)cc1,3.89%
18,c1cncc(CCNCc2ccc(-c3ccc(-c4nc5ccccc5[nH]4)s3)cc2)c1,0.7%
19,CCC(=O)Nc1ccc(Nc2nc(C)cc(N3CCCC3)n2)cc1,2.39%
20,CS(=O)(=O)CCCNCc1ccc(-c2cc3c(Nc4ccc(OCc5ccccc5)cc4)ncnc3cn2)o1,2.01%
